Assay results as given in the supplement of paper PMC6555819.

Assays:
Experiment in all cases: PBM binding z-score (relative to random genomic background probes); higher = stronger binding; sequences stand for … in GC…GCGATTGACAGCGTAGAATGAAGG
[1] = tested on: FXR:RXRa (NR concentration 270 nM, RXRa partner concentration 90 nM)
Outline: (§1)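 Random background probes are the reference for binding z-scores. These scores derive from regression-normalized fluorescence on custom Agilent 4×180K protein-binding microarrays incubated 1 h with ligand-free nuclear receptor dimers. Binding was detected with antibodies against each partner (one per run).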

[2] = tested on: LXRa:RXRa (NR concentration 270 nM, RXRa partner concentration 90 nM)
Outline: as §1

[3] = tested on: LXRa homodimer (NR concentration 270 nM)
Outline: as §1

[4] = tested on: LXRb:RXRa (NR concentration 270 nM, RXRa partner concentration 90 nM)
Outline: as §1

[5] = tested on: LXRb homodimer (NR concentration 270 nM)
Outline: as §1

[6] = tested on: PPARa:RXRa (NR concentration 270 nM, RXRa partner concentration 90 nM)
Outline: as §1

[7] = tested on: PPARg:RXRa (NR concentration 180 nM, RXRa partner concentration 90 nM)
Outline: as §1

[8] = tested on: PPARg:RXRa 270nM:90nM, anti-RXR (NR concentration 270 nM, RXRa partner concentration 90 nM)
Outline: as §1

[9] = tested on: PPARg:RXRa 30nM:10nM, anti-RXR (NR concentration 30 nM, RXRa partner concentration 10 nM)
Outline: as §1

[10] = tested on: PPARg:RXRa 90nM:30nM, anti-RXR (NR concentration 90 nM, RXRa partner concentration 30 nM)
Outline: as §1

[11] = tested on: PPARg:RXRa DBDmut IVT, anti-RXR (DBD mutation: RXRa K156A/R161A, NR concentration 270 nM, RXRa partner concentration 90 nM)
Outline: as §1

[12] = tested on: PPARg:RXRa IVT, anti-PPARg (NR concentration 270 nM, RXRa partner concentration 90 nM)
Outline: as §1

[13] = tested on: PPARg DBDmut:RXRa IVT, anti-PPARg (DBD mutation: PPARg1 K132A/R137A, NR concentration 270 nM, RXRa partner concentration 90 nM)
Outline: as §1

[14] = tested on: PPARg DBDmut IVT, anti-PPARg (DBD mutation: PPARg1 K132A/R137A, NR concentration 270 nM)
Outline: as §1

[15] = tested on: PPARg homodimer (NR concentration 180 nM)
Outline: as §1

[16] = tested on: PXR:RXRa (NR concentration 270 nM, RXRa partner concentration 90 nM)
Outline: as §1

[17] = tested on: PXR homodimer (NR concentration 270 nM)
Outline: as §1

[18] = tested on: RARa:RXR (NR concentration 270 nM, RXRa partner concentration 90 nM)
Outline: as §1

[19] = tested on: RARa homodimer (NR concentration 270 nM)
Outline: as §1

[20] = tested on: RARb:RXRa (NR concentration 270 nM, RXRa partner concentration 90 nM)
Outline: as §1

## GGAACGTGGGCAAAGTTGATAGCATCTGTCGACG
[1]
  PBM binding z-score: -0.58
[2]
  PBM binding z-score: -0.566
[3]
  PBM binding z-score: -0.508
[4]
  PBM binding z-score: -0.667
[5]
  PBM binding z-score: -0.939
[6]
  PBM binding z-score: 0.742
[7]
  PBM binding z-score: 1.45
[8]
  PBM binding z-score: 3.26
[9]
  PBM binding z-score: 0.952
[10]
  PBM binding z-score: 2.7
[11]
  PBM binding z-score: -0.0354
[12]
  PBM binding z-score: 0.169
[13]
  PBM binding z-score: -0.243
[14]
  PBM binding z-score: -0.6
[15]
  PBM binding z-score: 0.0888
[16]
  PBM binding z-score: -0.428
[17]
  PBM binding z-score: -0.473
[18]
  PBM binding z-score: -0.469
[19]
  PBM binding z-score: -0.252
[20]
  PBM binding z-score: 0.113

## TCCAGCAGGCCAGAGGGTCACTCAAGAGGTACGG
[1]
  PBM binding z-score: 0.97
[2]
  PBM binding z-score: 1.16
[3]
  PBM binding z-score: -0.45
[4]
  PBM binding z-score: 1.18
[5]
  PBM binding z-score: -1.14
[6]
  PBM binding z-score: 2.23
[7]
  PBM binding z-score: 0.983
[8]
  PBM binding z-score: 1.87
[9]
  PBM binding z-score: 1.59
[10]
  PBM binding z-score: 1.79
[11]
  PBM binding z-score: 0.933
[12]
  PBM binding z-score: 0.217
[13]
  PBM binding z-score: -0.437
[14]
  PBM binding z-score: -1.27
[15]
  PBM binding z-score: 0.577
[16]
  PBM binding z-score: 1.45
[17]
  PBM binding z-score: -0.376
[18]
  PBM binding z-score: 2.3
[19]
  PBM binding z-score: -0.207
[20]
  PBM binding z-score: 2.2

## CCTACTGGGCCATCAGGTCATTGATATCAACGTT
[1]
  PBM binding z-score: 1.4
[2]
  PBM binding z-score: 1.19
[3]
  PBM binding z-score: 1.28
[4]
  PBM binding z-score: 1.56
[5]
  PBM binding z-score: -0.271
[6]
  PBM binding z-score: 2.79
[7]
  PBM binding z-score: 2.68
[8]
  PBM binding z-score: 3.7
[9]
  PBM binding z-score: 1.46
[10]
  PBM binding z-score: 3.18
[11]
  PBM binding z-score: 4.98
[12]
  PBM binding z-score: 4.72
[13]
  PBM binding z-score: 0.527
[14]
  PBM binding z-score: -0.213
[15]
  PBM binding z-score: 1.26
[16]
  PBM binding z-score: 1.56
[17]
  PBM binding z-score: 0.961
[18]
  PBM binding z-score: 1.65
[19]
  PBM binding z-score: 0.0562
[20]
  PBM binding z-score: 2.1
